# PubChem BioAssay (NCI)
# The panel holds about 83,000 compounds, 20% with a hit somewhere; the sample as a whole holds those more often.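 48-hour exposure, single concentration, 96-well plates; percent growth endpoint where 0 means no net growth. Active: below 10.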 Values without a mark were called inactive. Activity calls are given as the source filed them.
# Columns and labels:
# Assay in all cases: NCI-60 one-dose screen, 48 h (100 = growth as untreated, 0 = no growth, -100 = all killed)
# Conditions in all cases: 10 µM unless noted
# NCI-H23 lung = test system: NCI-H23 lung
# NCI-H226 lung = test system: NCI-H226 lung
# NCI-H322M lung = test system: NCI-H322M lung
# HOP-62 NSCLC = test system: HOP-62 NSCLC
# NCI-H460 lung = test system: NCI-H460 lung
# HOP-92 NSCLC = test system: HOP-92 NSCLC
# NCI-H522 lung = test system: NCI-H522 lung
# A549/ATCC NSCLC = test system: A549/ATCC NSCLC
# 786-0 renal = test system: 786-0 renal
# COLO 205 colon = test system: COLO 205 colon
Compound,growth (NCI-H23 lung),growth (NCI-H226 lung),growth (NCI-H322M lung),growth (HOP-62 NSCLC),growth (NCI-H460 lung),growth (HOP-92 NSCLC),growth (NCI-H522 lung),growth (A549/ATCC NSCLC),growth (786-0 renal),growth (COLO 205 colon)
COc1ccc2c(c1)c(-c1nc(-c3cn(C)c4ncccc34)cs1)cn2CCCCN1CCCCC1,15.3%,56.6%,-31.4% (active),-78.5% (active),-61.2% (active),50.3%,-61.7% (active),-56.4% (active),-90.8% (active),-71.7% (active)
CC1(C)N=C(N)N=C(N)N1c1ccc(OCCCNC(=O)Nc2ccc(S(=O)(=O)F)cc2)c(Cl)c1,27.3%,40.1%,52.5%,49%,14.4%,78.6%,21.5%,18%,27.5%,31.5%
CCOP(=O)(Nc1ccc2c(c1)/C(=N/NC(N)=S)c1ccccc1-2)OCC,99%,97.6%,132%,117%,104%,96.1%,95.4%,99.5%,104%,96.3%
CCC1CN1CCCCN1CC1CC (stereo not given),104%,98.3%,96.7%,113%,113%,116%,95.6%,104%,104%,112%
C/C(=C\c1ccn(-c2ccc(N)c(F)c2)n1)[C@@H]1C[C@@H]2O[C@]2(C)CCC[C@H](C)[C@H](O)[C@@H](C)C(=O)C(C)(C)[C@@H](O)CC(=O)O1,30.4%,50.9%,25.7%,38.1%,15.9%,53.2%,18.7%,26.5%,25.3%,-8.2% (active)
O=[N+]([O-])/C=C\c1ccc(Cl)c(Cl)c1,77%,73.8%,105%,95.6%,67.2%,59.2%,74%,57.5%,74%,41.1%
COC(=O)[C@H](Cc1ccccc1)NC(=O)c1csc([C@@H](C[C@H](C(C)C)N(C)C(=O)[C@@H](NC(=O)[C@H]2CCCCN2C)C2CC2)OC(C)=O)n1,23.9%,27.7%,46.1%,-2.57% (active),1.93% (active),-3.94% (active),-28.7% (active),14.2%,11.7%,-66.6% (active)
C[C@]12CCc3sc(-c4cccc(F)c4)nc3C1=CC[C@@H]1[C@@H]2CC[C@]2(C)C(=O)CC[C@@H]12,62.7%,65.8%,69.3%,50.5%,53.9%,74.3%,-36.5% (active),55%,-10.1% (active),44.5%
O=C1NC(=O)C(=Cc2ccc(OCCCCC3CCCCC3)c(Cl)c2)C(=O)N1,96.7%,102%,105%,89.7%,93.8%,87.4%,81.1%,92.6%,88.2%,112%
CCOC(=O)[C@@H](C)C[C@H](Cc1ccccc1)NC(=O)c1csc([C@@H](C[C@H](C(C)C)N(C)C(=O)[C@H](CC)NC(=O)[C@H]2CCCCN2C)OC(C)=O)n1,28.4%,65.2%,43.1%,20.2%,6.53% (active),41.5%,-22.8% (active),7.92% (active),8.33% (active),-61.6% (active)
Cc1sc2c(c1C)C(c1ccc(Cl)cc1)=N[C@@H](CC(=O)OC(C)(C)C)c1nnc(C)n1-2,28.5%,71.8%,37.3%,36.8%,39.9%,21.2%,2.71% (active),37.9%,46%,19.3%
CNCc1cccnc1,104%,101%,113%,114%,114%,108%,84.2%,97.6%,107%,122%
c1ccc(COc2ccc3[nH]cc(CCN(Cc4ccccc4)Cc4ccccc4)c3c2)cc1,77.5%,73.8%,100%,99.4%,91.6%,81.6%,82.9%,85.2%,91.9%,101%
C[C@@H]1O[C@@H](O[C@H]2C[C@@H](O)[C@]3(CO)C4C(CC[C@]3(O)C2)[C@@]2(O)CC[C@H](C3=CC(=O)OC3)[C@@]2(C)C[C@H]4O)[C@H](O)[C@H](O)[C@H]1O (stereo not given in full),-67.1% (active),-72.3% (active),-64.5% (active),-99.5% (active),-75.9% (active),-0.733% (active),-54.4% (active),-91.4% (active),-95.3% (active),-84.2% (active)
CCCCCCCCC(CO)NCCc1ccccc1 (stereo not given),105%,98.6%,88.8%,98%,102%,77.9%,73.7%,83.7%,102%,107%
O=C1C2CCC1C(N1CCCC1)CC2 (stereo not given),105%,95.9%,92.5%,101%,103%,85.5%,94.9%,97.8%,98.4%,107%
Cc1cc(N(CCCl)CCCl)ccc1/C=N\NC(=O)c1ccncc1,87.8%,-7.98% (active),113%,79.4%,25.9%,97%,101%,78.4%,82.5%,98%
CNC(=O)Oc1ccc2c(c1)OCO2,103%,103%,107%,102%,106%,108%,103%,100%,107%,103%
Cc1ccc(S(=O)(=O)C(Cl)(Cl)Cl)cc1,98.3%,80.4%,105%,90.2%,104%,82.3%,76.2%,77.2%,88.5%,99.4%
CC(C)=CCC/C(C)=C/C=N\N=C(/N)N[N+](=O)[O-],97.6%,99.3%,95.9%,87.2%,110%,89.8%,47.7%,97.4%,80.4%,103%
CS(=O)(=O)CCN1CC2CCCC(C2)C1,99.7%,121%,127%,103%,110%,109%,97.9%,99.9%,95.6%,99%
O=c1[nH]c2ccc([N+](=O)[O-])cc2c(=O)o1,101%,108%,97.6%,103%,103%,79.5%,100%,107%,112%,109%
CC[C@H](NC(=O)[C@H]1CCCCN1C)C(=O)N(C)[C@H](C[C@@H](OC(C)=O)c1nc(C(=O)N[C@@H](Cc2ccccc2)C[C@H](C)C(=O)O)cs1)C(C)C,23%,65.7%,46.6%,25.4%,2.71% (active),46%,-19.9% (active),10.4%,10.8%,-54.5% (active)
Fc1cccc(NCOOC2(OOCNc3cccc(F)c3)CCCCC2)c1,81.9%,112%,98.6%,90.6%,104%,87.3%,74.9%,89.6%,85%,118%
Clc1ccc(CSC(Cn2ccnc2)c2ccc(Cl)cc2Cl)cc1 (stereo not given),27.1%,52.2%,63.3%,52.6%,23.2%,-4.58% (active),34.6%,27.5%,34.2%,-55.2% (active)
CC(C)CCC(=O)O[C@H]1CC[C@H]2[C@@H]3CCC4=CC(=O)CC[C@]4(C)[C@H]3CC[C@]12C,95.2%,97.5%,93.4%,102%,98.7%,112%,93.3%,96%,105%,106%
COc1cc([C@@H]2c3cc4c(cc3[C@H](OC(C)=O)[C@H]3COC(=O)[C@@H]23)OCO4)cc(OC)c1OC,0.572% (active),33.2%,36.3%,10.6%,-4.08% (active),27.2%,-34.7% (active),10.5%,2.27% (active),-75.8% (active)
